# Many of the other results were omitted from the sample, so hits are more common in it than they were. No count for the full screen is at hand. Values without a mark were called inactive.
# Tested on: T1, Caupolican (Caup) homeodomain DNA-binding domain
# T1 sequence: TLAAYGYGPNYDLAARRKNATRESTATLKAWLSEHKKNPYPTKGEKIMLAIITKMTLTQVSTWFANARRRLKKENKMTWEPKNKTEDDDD
# Experiment: PBM E-score (8-mer, recovered from the published 9-mer minima) (E-score (dimensionless, -0.5 to 0.5)); Drosophila protein; higher = stronger relative binding preference, active = 0.31 or more
# Protocol: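 Protein binding microarray (PBM): in vitro transcribed/translated Caupolican (Caup) homeodomain DNA-binding domain (residues 214-303) applied at 100 nM to a universal 8-mer PBM array (Agilent AMADID 015681). The 8-mer enrichment score (E-score, range -0.5 to 0.5) was computed, and each 9-mer score is the minimum E-score of its two constituent 8-mers. The E-score is the same for a 9-mer and its reverse complement; 0.31 is the stated binding threshold.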
row,Sequence,PBM E-score
1,GAAGCGAA,-0.0567
2,CAAGGGCC,-0.135
3,GCTGTACA,0.268
4,CACATGGA,0.156
5,ATGTTATC,0.351 (active)
6,AAGCCTAC,-0.0275
7,CACACGGG,-0.0095
8,AGTAGTAA,0.168
9,GTGTTAAC,0.259
10,AAAAACAT,0.296
11,CCGAGTAG,-0.0123
12,CTAACACA,0.276
13,AAAGGATA,0.105
14,AGTTGTAT,0.231
15,ATAGGGTG,-0.0464
16,AAGTCAGG,-0.109
17,GGATCCCA,-0.0305
18,AAGCCTGC,-0.156
19,ACCTTCGT,-0.0522
20,GTTACAGA,0.172
21,TAATGACA,0.331 (active)
22,GATCAGGC,-0.0491
23,AAGGGCGC,-0.172
24,AATATGTG,0.259

row,Sequence,PBM E-score
1,CTTCCGGA,-0.173
2,TCCACACA,0.0566
3,AGTACACT,0.181
4,GATTACAA,0.314 (active)
5,CGGAGTAG,-0.0319
6,CCCCTCGC,-0.261
7,ATCTGTGC,0.0661
8,CACCGAAC,0.0165
9,CATAGCCG,-0.0066
10,CCGCATCC,-0.16
11,ATGTGTAC,0.348 (active)
12,GAAGACTC,-0.0665
13,CATGTTGG,0.285
14,AACACCTA,0.183
15,ACATCACA,0.334 (active)
16,TGATTGCA,0.139
17,ACCATGAC,0.0507
18,CGTAATGA,0.094
19,AGATTTTA,0.0905
20,CATACTGC,-0.0312
21,AGACACAT,0.213
22,ATCGTGTC,0.336 (active)
23,AACTTACA,≥ 0.344 (active)
24,CCTGTACA,0.32 (active)

row,Sequence,PBM E-score
1,CGTTGTAA,0.261
2,CGCAGGTA,-0.0146
3,GAAACATA,0.258
4,AACATAGA,0.232
5,ACTACAAT,0.19
6,ACTTACAC,0.245
7,GGTTGTAA,0.333 (active)
8,AATGTTCA,0.244
9,GACAACAA,0.342 (active)
10,AGTACAAG,0.416 (active)
11,ATAGTTCC,-0.029
12,ACAAACAG,0.258
13,AGGTACTC,0.085
14,CTATTTTC,0.101
15,AACCATGT,0.347 (active)
16,ACACGGAA,0.291
17,AGGTTAAT,0.0346
18,GAAATGTC,0.114
19,AACAAGAG,0.243
20,ACTTCGAT,0.0903
21,GATATTGA,0.0675
22,AATAACAG,0.241
23,CCAGTTCC,-0.2
24,CGTAGGTC,-0.0431

row,Sequence,PBM E-score
1,CATGTTCC,0.409 (active)
2,CCCTAGGG,-0.253
3,GGCTTGGA,-0.0906
4,AGTGGGTC,-0.178
5,AGATCCAT,-0.0856
6,CAAGGACG,-0.0604
7,GGAGGCAC,-0.154
8,GCGGTCTA,-0.0746
9,AGCGGTTA,-0.0759
10,ACTATCAG,0.083
11,AACACAAC,≥ 0.339 (active)
12,CAATGACA,0.293
13,CATATCAG,0.0708
14,GATGTGCC,-0.0456
15,GGCCGTAA,-0.148
16,GTGACCGA,-0.0686
17,CATACACA,0.309
18,CCCATGCA,-0.119
19,AACGGGTA,0.0722
20,CTATACAG,0.0968
21,TCACATAA,0.182
22,ATGTTTTC,0.33 (active)
23,CCAAACGG,-0.223
24,GTGTTAGA,0.224

row,Sequence,PBM E-score
1,CCCAGCAG,-0.201
2,GGCCGCGA,-0.26
3,TATCGCAA,0.0789
4,ATCCATGA,0.0343
5,GACTTACC,-0.0473
6,AATGTCGC,0.191
7,CGTAGTAA,0.145
8,TTACATAA,0.339 (active)
9,GTCAACAC,0.175
10,CTACACAA,0.288
11,CAGCCTCC,-0.292
12,AAAACATT,0.252
13,ACACATGT,0.372 (active)
14,AGCGAGCG,-0.0955
15,AACACTAA,0.166
16,AATGTATC,0.314 (active)
17,CGAACATA,0.343 (active)
18,CTTGCGCA,-0.0025
19,TGAGGGCA,-0.108
20,ACGACTTC,0.0231
21,AACTGTAA,0.197
22,CTCTTCTA,-0.00512
23,ACTTGTAT,0.391 (active)
24,CTGTGTCA,0.142

row,Sequence,PBM E-score
1,CTTGTCCC,0.186
2,ATATGTAA,0.34 (active)
3,ACACATAG,0.174
4,ACCGTGGA,-0.107
5,CTATTGTC,0.0455
6,CGTACATC,0.263
7,AGGCCCCC,-0.398
8,TAACAAGA,0.298
9,ACACGTCA,0.325 (active)
10,ATAACAAT,0.254
11,TGGGGGAA,-0.237
12,CAATGCTG,-0.0134
13,ACATGCAC,0.393 (active)
14,TCAAGCAA,0.0149
15,AAGTAACA,0.306
16,ACCGGGCC,-0.228
17,CGTGTTAA,≥ 0.33 (active)
18,AAACATGA,0.409 (active)
19,CCCTAGCG,-0.171
20,CATACAAC,0.27
21,AAGCATGT,0.356 (active)
22,CAAGCTGA,0.031
23,ATGTTCAC,0.334 (active)
24,CAGAACAC,0.215

row,Sequence,PBM E-score
1,TGCACGCA,-0.0359
2,TATGTCGA,0.323 (active)
3,GATAACAA,0.32 (active)
4,CGCGTGTA,0.285
5,AATGACAA,0.346 (active)
6,AATGTATG,0.243
7,CTATGCTC,0.0374
8,AATATACA,0.322 (active)
9,CTCGTACC,0.0909
10,TACAAAGA,0.239
11,GACAAATA,0.218
12,AGTACCAG,0.0977
13,CGTGTACC,0.35 (active)
14,ATATGTGC,0.118
15,CAACATCC,0.238
16,TAATGTGA,0.141
17,AGGTCTCA,-0.08
18,CATGGGAC,0.151
19,GAGTTTGA,0.0834
20,GATACATC,0.297
21,CCACCGGC,-0.281
22,GCGTGTCC,0.223
23,ATACTACC,0.0922
24,AAATGTAA,0.277

row,Sequence,PBM E-score
1,GACAAAAA,0.0647
2,CGATGTTC,0.249
3,CAGCTAGG,-0.046
4,CGATTGAA,0.0347
5,TATGTTAA,0.314 (active)
6,AACACATG,0.313 (active)
7,CTATGTTA,0.294
8,CGATGTTA,0.297
9,AGGGCCGC,-0.251
10,ATGTCAAC,0.324 (active)
11,ATCACATG,0.286
12,GGCCAGTA,-0.128
13,GTTGGATA,0.0774
14,AAAGGTAC,0.12
15,GGTCCGAC,-0.0703
16,ACAGATAT,0.159
17,AATATACC,0.13
18,AACATGCT,0.376 (active)
19,GTAGTATA,0.219
20,CTTACAAA,0.181
21,GGATTAGA,-0.0283
22,CCACTCGG,-0.158
23,CCTAAAAC,-0.07
24,CCCTGAGG,-0.185

row,Sequence,PBM E-score
1,ACGTTCAT,0.101
2,AGGTCAAA,-0.0266
3,CCATGCTC,-0.00716
4,AATGTCAA,0.235
5,GACCGCAC,-0.162
6,GAGAACAC,0.236
7,CGGTAGGC,-0.149
8,ATCGGGGG,-0.264
9,CACAAGCA,0.15
10,CGACATCA,0.284
11,CATACACG,0.325 (active)
12,TTGTCAAA,0.316 (active)
13,AATATGTA,0.328 (active)
14,GCTTGTAC,0.38 (active)
15,CCTCCGCA,-0.12
16,ATGGTACG,0.0989
17,AGTACAGC,0.167
18,CACTCTTC,0.0141
19,CATTTCAA,0.154
20,ACATATAC,0.291
21,ATGTACGG,0.211
22,AGTTAACA,0.265
23,CAAGGCGA,-0.0101
24,GCAACACA,0.144

row,Sequence,PBM E-score
1,CCCATAAC,0.0433
2,AAAATACT,0.04
3,GGGCTTAC,-0.119
4,ACAGTAAA,0.124
5,ATGTAAAG,0.317 (active)
6,GGGTACAC,0.14
7,ACTAAACC,0.00838
8,AACATTGA,0.243
9,ATGATGTG,0.0894
10,AGGATGGA,-0.124
11,CAGTGTAA,0.218
12,GTGTACAC,0.389 (active)
13,CATCTTGC,0.0649
14,ACGTGTCA,≥ 0.374 (active)
15,CTGTTTAA,0.111
